Records with an inconclusive call do not appear. Where a structure was tested more than once in an assay, its records may differ in their call. Calls of active or inactive are those of the source. Unless noted, calls follow the shape of the dose curve; as a rule, active = well fitted curve in the direction sought with a large enough effect; inconclusive = small, poorly fitted or top-dose-only effect, or another doubt; inactive = no such curve, though single readings can be large; an effect the other way counts as inactive or inconclusive.
Experiments:
[1] = biological target: Thioredoxin reductase 1, cytoplasmic (Rattus norvegicus) (UniProt O89049); assay: qHTS Assay for Substrates of Mammalian Selenoprotein Thioredoxin Reductase 1 (TrxR1) (AID 488772);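 also: NADPH fluorescence in the first read after selenite addition and not the 8 min delta; series mostly up to about 57 µM; 0% is about no effect; a drop in NADPH fluorescence below the no-compound background marks a TrxR1 substrate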
Chain of Thioredoxin reductase 1, cytoplasmic (Rattus norvegicus) (O89049 whole entry, looked up): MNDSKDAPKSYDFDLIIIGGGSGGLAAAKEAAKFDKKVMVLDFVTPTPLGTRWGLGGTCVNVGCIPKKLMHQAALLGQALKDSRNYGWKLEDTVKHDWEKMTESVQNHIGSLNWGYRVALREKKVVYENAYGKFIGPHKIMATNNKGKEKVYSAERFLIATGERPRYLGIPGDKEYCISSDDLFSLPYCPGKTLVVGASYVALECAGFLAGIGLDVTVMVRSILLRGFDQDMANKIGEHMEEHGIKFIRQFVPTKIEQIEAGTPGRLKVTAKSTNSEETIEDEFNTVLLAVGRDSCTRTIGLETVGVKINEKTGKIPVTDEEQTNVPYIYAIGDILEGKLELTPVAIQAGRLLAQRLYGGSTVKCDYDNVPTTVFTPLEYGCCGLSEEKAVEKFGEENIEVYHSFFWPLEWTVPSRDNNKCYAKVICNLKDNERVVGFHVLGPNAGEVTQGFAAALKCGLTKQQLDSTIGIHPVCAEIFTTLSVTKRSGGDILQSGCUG
How it was run: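 Quantitative HTS in Tris-HCl buffer at pH 7.5 with EDTA and Tween-20, using rat TrxR1, 400 uM NADPH and 400 uM selenite (final). A fall in initial NADPH fluorescence relative to background marked substrate behaviour.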

[2] = biological target: Thioredoxin reductase 1, cytoplasmic (Rattus norvegicus) (UniProt O89049); assay: qHTS Assay for Inhibitors of Mammalian Selenoprotein Thioredoxin Reductase 1 (TrxR1) (AID 488773); conditions: Potency: inhibition; also: nearly all actives have a fitted effect of over 40% in size; also: potency is read from the fitted curve at half-maximal effect
How it was run: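 Steps: enzyme (90 nM) plus NADPH (400 uM final), 5 min at ~22 deg C; compound added, 15 min; selenite (400 uM final) added; fluorescence followed for 8 min. Concentration-response curves derived from the normalized delta values.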

[3] = biological target: Flap endonuclease 1 (Homo sapiens) (UniProt P39748); assay: qHTS Validation Assay for the Inhibitors of Human Flap endonuclease 1 (FEN1) (AID 488816); also: potency is read from the fitted curve at half-maximal effect
Chain of Flap endonuclease 1 (Homo sapiens) (P39748 whole entry, looked up): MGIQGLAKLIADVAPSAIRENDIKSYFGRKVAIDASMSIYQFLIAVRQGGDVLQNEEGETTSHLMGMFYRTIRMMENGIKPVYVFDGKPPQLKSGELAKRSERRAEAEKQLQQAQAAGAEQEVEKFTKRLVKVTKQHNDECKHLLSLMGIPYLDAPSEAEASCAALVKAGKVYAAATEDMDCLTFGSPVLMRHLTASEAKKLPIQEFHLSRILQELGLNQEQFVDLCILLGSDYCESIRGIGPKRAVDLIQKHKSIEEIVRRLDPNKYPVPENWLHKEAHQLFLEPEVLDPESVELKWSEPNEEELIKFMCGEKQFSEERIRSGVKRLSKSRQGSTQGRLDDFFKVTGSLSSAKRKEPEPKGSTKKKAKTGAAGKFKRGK
How it was run: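 FEN1, dispensed as a 10 nM reagent, was preincubated with pin-transferred compounds for 15 min at room temperature before substrate was added (50 nM final). Plates were read at 0 and 15 min, and a four-parameter Hill equation was fitted to the concentration-response data.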

[4] = biological target: M-phase phosphoprotein 8 (Homo sapiens) (UniProt Q99549); assay: qHTS Validation Assay for Inhibitors for MPP8 Chromodomain Interactions with Methylated Histone Tails (AID 488949); also: nearly all actives have a fitted effect of over 55% in size; also: potency is read from the fitted curve at half-maximal effect
Chain of M-phase phosphoprotein 8 (Homo sapiens) (Q99549 whole entry, looked up): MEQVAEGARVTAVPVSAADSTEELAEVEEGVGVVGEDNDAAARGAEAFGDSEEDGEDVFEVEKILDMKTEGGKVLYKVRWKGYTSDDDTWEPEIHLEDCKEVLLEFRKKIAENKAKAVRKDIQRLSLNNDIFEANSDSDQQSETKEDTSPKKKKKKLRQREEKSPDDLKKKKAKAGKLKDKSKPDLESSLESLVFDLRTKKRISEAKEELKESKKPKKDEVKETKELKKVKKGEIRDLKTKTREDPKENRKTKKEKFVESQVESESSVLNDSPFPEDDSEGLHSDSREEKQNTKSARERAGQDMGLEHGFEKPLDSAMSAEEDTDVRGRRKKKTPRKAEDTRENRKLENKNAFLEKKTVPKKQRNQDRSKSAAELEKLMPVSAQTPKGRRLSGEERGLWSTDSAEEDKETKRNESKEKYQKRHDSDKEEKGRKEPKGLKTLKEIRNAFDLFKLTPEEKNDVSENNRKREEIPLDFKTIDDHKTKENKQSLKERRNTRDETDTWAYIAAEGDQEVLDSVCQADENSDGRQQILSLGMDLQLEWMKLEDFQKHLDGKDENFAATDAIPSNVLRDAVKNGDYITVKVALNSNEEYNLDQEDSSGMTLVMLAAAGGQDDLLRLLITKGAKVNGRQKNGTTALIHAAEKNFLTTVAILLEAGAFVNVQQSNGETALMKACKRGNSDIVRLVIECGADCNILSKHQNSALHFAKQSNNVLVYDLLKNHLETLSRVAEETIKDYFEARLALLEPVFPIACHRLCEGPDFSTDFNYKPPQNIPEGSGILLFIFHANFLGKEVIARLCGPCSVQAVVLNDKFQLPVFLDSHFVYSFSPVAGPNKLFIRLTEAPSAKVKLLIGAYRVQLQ
How it was run: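 AlphaScreen read-out: streptavidin donor and nickel chelate acceptor beads (final 10 ug/mL), 30 min in the dark at RT. Complex of 50 nM MPP8 and 50 nM b-H3(1-18)K9me3 peptide had been exposed to compounds for 30 min beforehand.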

[5] = biological target: Methanococcus maripaludis chaperonin (MmCpn) (UniProt Q6LX38); assay: High-Throughput Screening for Modulators of Cytosolic Chaperonin Activity: MmCpn Primary Screen (AID 488978);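 also: 50 nM MmCpn enzyme hydrolysing 30 µM ATP at 37 °C; 0% is about no effect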
How it was run: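 ADP formation read by HTRF Transcreener, 665/590 nm emission after 320 nm excitation. Enzyme: archaeal chaperonin at 50 nM final; substrate ATP 30 uM final; 10 min, 37C, after 5 min compound preincubation at RT.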

[6] = biological target: Transient receptor potential cation channel subfamily V member 1 (Homo sapiens) (UniProt Q8NER1); assay: HTS Assay for Compounds that Act as Enhancers of the Vanilloid Receptor 1 (AID 488979); also: 0% is about no effect
Chain of Transient receptor potential cation channel subfamily V member 1 (Homo sapiens) (Q8NER1 whole entry, looked up): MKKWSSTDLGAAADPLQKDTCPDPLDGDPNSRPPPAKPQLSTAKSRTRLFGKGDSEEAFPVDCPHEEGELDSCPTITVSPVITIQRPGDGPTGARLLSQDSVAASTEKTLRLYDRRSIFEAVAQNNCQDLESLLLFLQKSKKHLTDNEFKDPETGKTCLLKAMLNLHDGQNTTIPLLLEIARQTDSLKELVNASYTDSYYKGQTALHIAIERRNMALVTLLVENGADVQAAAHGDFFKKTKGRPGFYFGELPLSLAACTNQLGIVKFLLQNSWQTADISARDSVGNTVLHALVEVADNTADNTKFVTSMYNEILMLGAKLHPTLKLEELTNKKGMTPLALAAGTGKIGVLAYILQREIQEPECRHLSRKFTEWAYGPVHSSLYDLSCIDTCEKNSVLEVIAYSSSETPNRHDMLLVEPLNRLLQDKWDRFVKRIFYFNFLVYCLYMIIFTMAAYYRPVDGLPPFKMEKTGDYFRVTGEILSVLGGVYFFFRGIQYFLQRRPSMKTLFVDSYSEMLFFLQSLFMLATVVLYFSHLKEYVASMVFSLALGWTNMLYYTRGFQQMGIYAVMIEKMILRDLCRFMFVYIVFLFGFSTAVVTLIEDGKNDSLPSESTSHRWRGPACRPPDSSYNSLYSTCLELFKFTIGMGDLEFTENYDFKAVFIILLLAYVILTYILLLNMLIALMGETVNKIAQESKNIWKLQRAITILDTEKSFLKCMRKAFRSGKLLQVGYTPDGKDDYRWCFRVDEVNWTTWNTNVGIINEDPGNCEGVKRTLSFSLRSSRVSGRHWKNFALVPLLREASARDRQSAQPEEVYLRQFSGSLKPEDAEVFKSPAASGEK
How it was run: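 TRPV1-expressing cells loaded with Fluo-8 calcium dye; compounds added and calcium influx read kinetically for 3 min (agonist phase), then capsaicin at EC20 added and read 2 min more for enhancement. Fluorescence ex 480/em 520 nm.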

[7] = biological target: Thyrotropin receptor (Homo sapiens) (UniProt P16473); assay: qHTS Assay for Antagonists of the Thyroid Stimulating Hormone Receptor (AID 488980); also: series mostly up to about 58 µM; 0% is about no effect
Chain of Thyrotropin receptor (Homo sapiens) (P16473 whole entry, looked up): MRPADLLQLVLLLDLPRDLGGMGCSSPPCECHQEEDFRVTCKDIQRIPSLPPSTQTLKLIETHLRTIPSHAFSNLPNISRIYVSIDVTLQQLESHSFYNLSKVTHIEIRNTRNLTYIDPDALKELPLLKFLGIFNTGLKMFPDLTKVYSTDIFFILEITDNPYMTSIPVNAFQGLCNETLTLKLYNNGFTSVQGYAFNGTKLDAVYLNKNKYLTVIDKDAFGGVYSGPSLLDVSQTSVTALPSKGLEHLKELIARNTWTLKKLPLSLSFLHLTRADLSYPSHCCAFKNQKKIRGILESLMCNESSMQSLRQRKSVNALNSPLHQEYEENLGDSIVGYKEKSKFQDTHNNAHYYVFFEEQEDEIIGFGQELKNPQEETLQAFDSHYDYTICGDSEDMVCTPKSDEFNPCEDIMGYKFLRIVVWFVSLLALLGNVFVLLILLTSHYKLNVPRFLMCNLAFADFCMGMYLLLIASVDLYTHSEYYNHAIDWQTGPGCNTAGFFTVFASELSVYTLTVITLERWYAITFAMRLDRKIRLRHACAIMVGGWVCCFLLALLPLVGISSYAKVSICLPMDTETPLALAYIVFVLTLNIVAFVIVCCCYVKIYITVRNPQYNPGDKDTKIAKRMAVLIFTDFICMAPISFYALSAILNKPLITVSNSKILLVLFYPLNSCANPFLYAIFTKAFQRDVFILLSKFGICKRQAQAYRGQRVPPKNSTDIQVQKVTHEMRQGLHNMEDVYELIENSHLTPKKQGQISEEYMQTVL
How it was run: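 TSHR-HEK293 cells; 70 uM RO 20-1724 PDE inhibitor; compound + EC80 TSH (4 nM final); anti-cAMP cryptate antibody/cAMP-d2 in lysis buffer, 30 min RT; HTRF 665/620 nm read.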

[8] = biological target: D(1A) dopamine receptor (Homo sapiens) (UniProt P21728); assay: HTS Assay for Allosteric Agonists of the Human D1 Dopamine Receptor: Primary Screen for Agonists (AID 488981); also: 0% is about no effect
Chain of D(1A) dopamine receptor (Homo sapiens) (P21728 whole entry, looked up): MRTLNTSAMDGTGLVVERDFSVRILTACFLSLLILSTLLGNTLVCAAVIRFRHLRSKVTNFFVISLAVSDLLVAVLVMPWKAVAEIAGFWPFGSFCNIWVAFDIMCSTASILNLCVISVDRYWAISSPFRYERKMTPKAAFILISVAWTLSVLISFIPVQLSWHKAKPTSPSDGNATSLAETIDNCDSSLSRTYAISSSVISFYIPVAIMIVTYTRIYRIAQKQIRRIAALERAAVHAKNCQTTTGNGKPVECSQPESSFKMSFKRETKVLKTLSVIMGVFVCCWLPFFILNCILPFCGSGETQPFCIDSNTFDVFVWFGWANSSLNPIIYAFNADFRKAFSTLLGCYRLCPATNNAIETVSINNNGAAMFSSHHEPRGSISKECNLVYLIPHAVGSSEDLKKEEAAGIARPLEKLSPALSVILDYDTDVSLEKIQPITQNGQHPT
How it was run: (§1)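 Tetracycline-induced HEK293 T-REx cells force-coupled to calcium signalling were incubated overnight at 30 C and dye-loaded at room temperature. Calcium flux over 180 s after compound addition flagged agonists; a further 180 s read after EC20 dopamine flagged potentiators.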

[9] = biological target: D(1A) dopamine receptor (Homo sapiens) (UniProt P21728); assay: HTS Assay for Allosteric Agonists of the Human D1 Dopamine Receptor: Primary Screen for Antagonists (AID 488983);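 also: calcium flux response to an EC80 dopamine challenge measured with no-wash dye; nearly all actives have a fitted effect of over 65% in size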; also: potency is read from the fitted curve at half-maximal effect
How it was run: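 Cells are induced with tetracycline and incubated overnight at 30 C, then loaded with calcium dye for 30 to 90 minutes at room temperature. Compound addition is followed by a 180 s read, then an EC80 dopamine addition and another 180 s read.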

[10] = Validation screen for small molecules that induce genotoxicity in human embryonic kidney (HEK293T) cells expressing luciferase-tagged ELG1 (AID 493106); also: 0% is about no effect
How it was run: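 Luminescence from an ELG1-luciferase fusion serves as the read-out, rising when genetic stress elevates ELG1 protein. HEK293T reporter cells (2,000 per well) received 23 nL compound, incubated 16 hr at 37 °C, then ONE-Glo for 30 min at room temperature.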

[11] = biological target: ATPase family AAA domain-containing protein 5 (Homo sapiens) (UniProt Q96QE3); assay: Validation screen for small molecules that inhibit ELG1-dependent DNA repair in human embryonic kidney (HEK293T) cells expressing luciferase-tagged ELG1 (AID 493107);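 also: cells co-treated with the DNA-damaging agent 5-fluorouridine alongside compound; series mostly up to about 46 µM; % is scaled to controls: 0 for no effect and ±100 for the full control effect; inhibitors lower the ELG1-luciferase luminescence signal; nearly all actives have a fitted effect of over 70% in size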
How it was run: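 Luminescence from ONE-Glo, developed 30 min at room temperature, served as read-out of ELG1-luciferase levels. Beforehand, reporter HEK293T cells received 5-fluorouridine plus test compound for 16 hr at 37 °C.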

[12] = biological target: Thyrotropin-releasing hormone receptor (Homo sapiens) (UniProt P34981); assay: qHTS for Small Molecule Agonists and Allosteric Enhancers of Human TRH Receptor: Validation Screen for Agonists (AID 493127;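 active = calcium activation more than 3 SD above the typical response in the agonist read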;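 also: intracellular calcium rise by fluo-8 fluorescence before TRH EC20 addition; 0% is about no effect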); conditions: TRH receptor agonist cell assay; at 2 µM; stronger effect = higher value
Chain of Thyrotropin-releasing hormone receptor (Homo sapiens) (P34981 whole entry, looked up): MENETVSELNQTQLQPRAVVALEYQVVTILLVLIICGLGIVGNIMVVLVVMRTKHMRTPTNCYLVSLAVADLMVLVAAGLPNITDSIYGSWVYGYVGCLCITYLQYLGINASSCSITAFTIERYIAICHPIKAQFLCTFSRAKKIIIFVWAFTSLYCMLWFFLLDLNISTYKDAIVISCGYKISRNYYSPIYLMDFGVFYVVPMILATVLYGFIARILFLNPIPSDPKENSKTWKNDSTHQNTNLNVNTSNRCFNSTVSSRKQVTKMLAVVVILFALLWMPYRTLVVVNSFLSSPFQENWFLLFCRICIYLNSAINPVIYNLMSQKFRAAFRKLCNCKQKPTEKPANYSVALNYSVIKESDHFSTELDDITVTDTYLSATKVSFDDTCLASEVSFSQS
How it was run: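 Cells 2000/well, 10% FCS, 18 h 33.5C/5% CO2 → fluo-8 Ca dye, RT 30 min–1.5 h → FDSS baseline 10 × 1 s → compound added → 230 cycles (1 s/cycle) agonist mode. TRH controls.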

[13] = Nrf2 qHTS screen for inhibitors: Validation (AID 493153; active = well fitted inhibition curve with a large enough effect in the main read-out, with a control signal flat, not every such curve was filed as active); conditions: Potency: luciferase luminescence; viability change: measured here: cytotoxicity max response
How it was run: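 Luminescence from an ARE-firefly luciferase reporter in A549 cells gives Nrf2 inhibition; an earlier CellTiter-Fluor fluorescent read flags cytotoxicity. Cells in 5% FBS OPTI-MEM received compound dilution series for 18-24 h at 37°C.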

[14] = qHTS for Inhibitors of Cell Surface uPA Generation: Validation Assay (AID 493164); also: 0% is about no effect
How it was run: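 RAW 264.7 cells (4000/well) were plated overnight, then exposed for 18 h at 37 C, 5% CO2 to compounds in a 7-point 1:5 titration (2.45 nM–38.3 uM final). Intracellular ATP was read by ATP-Lite luminescence.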

[15] = biological target: Galactokinase (Homo sapiens) (UniProt P51570); assay: qHTS Validation Assay for Inhibitors of Human Galactokinase (GALK) (AID 493189); also: 0% is about no effect
Chain of Galactokinase (Homo sapiens) (P51570 whole entry, looked up): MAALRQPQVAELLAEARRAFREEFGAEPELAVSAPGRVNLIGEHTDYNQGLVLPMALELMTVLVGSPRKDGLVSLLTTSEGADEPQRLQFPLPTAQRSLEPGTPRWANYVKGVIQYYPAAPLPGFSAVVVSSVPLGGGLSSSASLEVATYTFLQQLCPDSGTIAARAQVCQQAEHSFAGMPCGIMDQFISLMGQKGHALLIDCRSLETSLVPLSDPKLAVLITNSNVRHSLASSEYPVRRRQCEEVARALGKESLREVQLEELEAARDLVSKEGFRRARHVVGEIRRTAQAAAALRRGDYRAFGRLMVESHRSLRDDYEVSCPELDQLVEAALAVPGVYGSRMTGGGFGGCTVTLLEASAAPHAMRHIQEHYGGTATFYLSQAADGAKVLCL
How it was run: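 Luminescence from leftover ATP (Kinase-Glo Plus, 10 min) served as read-out after a 1 h room-temperature reaction of 5 nM GALK, 100 uM galactose and 35 uM ATP at pH8.0.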

[16] = Validation screen for small molecules that induce DNA re-replication in SW480 colon adenocarcinoma cells (AID 504364); also: 0% is about no effect
How it was run: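 250 cells/well; compound pinned in; 48 hr, 37 C, 5% CO2; Hoechst added, 40 min; nuclear fluorescence imaged, 405 ex / 500-530 em; re-replication scored as increase in high-intensity nuclei.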

[17] = biological target: D(1A) dopamine receptor (Homo sapiens) (UniProt P21728); assay: HTS Assay for Allosteric Agonists of the Human D1 Dopamine Receptor: Primary Screen for Potentiators (AID 488982); also: 0% is about no effect
How it was run: as §1

[18] = biological target: Chromobox protein homolog 1 (Homo sapiens) (UniProt P83916); assay: qHTS Validation Assay for Inhibitors of HP1-beta Chromodomain Interactions with Methylated Histone Tails (AID 488953); also: nearly all actives have a fitted effect of over 50% in size; also: potency is read from the fitted curve at half-maximal effect
Chain of Chromobox protein homolog 1 (Homo sapiens) (P83916 whole entry, looked up): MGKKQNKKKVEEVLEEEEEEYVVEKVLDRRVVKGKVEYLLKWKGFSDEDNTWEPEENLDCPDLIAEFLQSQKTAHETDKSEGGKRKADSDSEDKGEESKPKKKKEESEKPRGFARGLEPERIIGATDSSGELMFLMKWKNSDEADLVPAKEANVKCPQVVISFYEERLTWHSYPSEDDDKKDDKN
How it was run: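 50 nM HP1-beta + 50 nM biotin-H3(1-18)K9me3, PBS pH 7.4, 0.01% Tween-20, 30 min RT; compound added, 30 min RT; AlphaScreen beads 10 ug/mL final, 30 min dark; luminescence read.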

[19] = biological target: ATP-dependent 6-phosphofructokinase (Trypanosoma brucei brucei) (UniProt O15648); assay: qHTS Assay to Find Inhibitors of T. brucei phosphofructokinase: hit validation (AID 492961);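 also: luminescence reports ADP formed as PFK phosphorylates fructose-6-phosphate with ATP; series mostly up to about 51 µM; % is scaled to controls: 0 for no effect and ±100 for the full control effect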
How it was run: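 PFK 1.25 nM, F6P 0.5 mM, ATP 0.1 mM, MgCl2 5 mM, 0.1 M TEA pH 8.0, Tween20 0.01%, BSA 0.1%; 45 min RT. ADP-Glo two-step detection, luminescence. qHTS titration; curve fitting with curve-class categorization.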

C[N+](C)(CCCCCC[N+](C)(C)CCCN1C(=O)c2cccc3cccc(c23)C1=O)CCCN1C(=O)c2cccc3cccc(c23)C1=O
inactive: Potency [1] | Potency [2] | Potency [4] | outcome [5] | outcome [6] | outcome [7] | Potency [8] | Potency [9] | Potency [10] | Potency [11] | activation [12] -0.188% | Potency [13] | outcome [14] | Potency [15] | Potency [16]
active: Potency [3] 2.99 µM
-2.29%: viability change [13]

CC1(C)CCC=[N+]1[O-]
inactive: Potency [1] | Potency [2] | Potency [3] | Potency [4] | outcome [5] | outcome [6] | outcome [7] | Potency [8] | Potency [17] | Potency [9] | Potency [10] | Potency [11] | activation [12] 1.19% | Potency [13] | outcome [14] | Potency [15] | Potency [16]
-0.162%: viability change [13]

CN(C)C(N)=NCCC[C@H](N)C(=O)O
inactive: Potency [1] | Potency [2] | Potency [3] | Potency [4] | outcome [5] | outcome [6] | outcome [7] | Potency [8] | Potency [17] | Potency [9] | Potency [10] | Potency [11] | activation [12] 0.188% | Potency [13] | outcome [14] | Potency [15] | Potency [16]
-5.79%: viability change [13]

CC(=O)/C=C1\C(=O)N(C)c2ccccc21
inactive: Potency [1] | Potency [3] | Potency [4] | outcome [5] | Potency [8] | Potency [17] | Potency [10] | Potency [11] | Potency [13] | outcome [14]
-4.33%: viability change [13]
active: Potency [2] 29.9 µM | Potency [9] 10 µM

Ic1ccc(N2CCN(Cc3c[nH]c4ncccc34)CC2)cc1
inactive: Potency [1] | Potency [2] | Potency [3] | Potency [4] | outcome [6] | outcome [7] | Potency [8] | Potency [17] | Potency [9] | Potency [10] | activation [12] 3.5% | outcome [14] | Potency [15] | Potency [16]
active: Potency [18] 44.7 µM

OC[C@H]1O[C@@H](n2cnc3c(NC4CCCCC4)ncnc32)[C@H](O)[C@@H]1O
inactive: Potency [1] | Potency [2] | Potency [3] | Potency [4] | Potency [18] | outcome [5] | outcome [6] | outcome [7] | Potency [8] | Potency [17] | Potency [9] | Potency [10] | activation [12] 0.562% | Potency [13] | outcome [14] | Potency [15] | Potency [16]
2.64%: viability change [13]

OC[C@H]1O[C@@H](n2cnc3c(NC4CCCC4)ncnc32)[C@H](O)[C@@H]1O
-2.89%: viability change [13]
inactive: Potency [1] | Potency [2] | Potency [3] | Potency [4] | Potency [18] | outcome [5] | Potency [8] | Potency [11] | Potency [13] | outcome [14]

CCOC(=O)C1=C(C)NC(C)=C(C(=O)OCC)C1c1c(F)c(F)c(F)c(F)c1F
inactive: Potency [1] | Potency [2] | Potency [3] | Potency [4] | Potency [18] | outcome [5] | Potency [8] | Potency [17] | Potency [10] | outcome [14]

CC(C)(C)c1ccc(S(=O)(=O)/C=C/C#N)cc1
20 µM (active) and inactive: Potency [4]
active: Potency [2] 0.377 µM | Potency [18] 44.7 µM
inactive: Potency [1] | Potency [3] | outcome [5] | outcome [7] | activation [12] 7.44% | Potency [13] | outcome [14] | Potency [15] | Potency [16]
4.47%: viability change [13]

COc1cccc(OC)c1OCCNCC1COc2ccccc2O1 (stereo unspecified)
4.98%: viability change [13]
active: Potency [9] 0.316 µM
inactive: Potency [1] | Potency [2] | Potency [3] | Potency [4] | Potency [18] | outcome [5] | outcome [6] | outcome [7] | Potency [8] | Potency [17] | Potency [10] | Potency [11] | activation [12] -3.69% | Potency [13] | outcome [14] | Potency [15] | Potency [16]

c1ccc(-c2ccccn2)nc1
-0.658%: viability change [13]
inactive: Potency [1] | Potency [2] | Potency [3] | Potency [4] | outcome [5] | outcome [6] | outcome [7] | Potency [8] | Potency [17] | Potency [9] | Potency [10] | Potency [11] | activation [12] 0% | Potency [13] | outcome [14] | Potency [15] | Potency [16]

C[C@@H](CN1CCC(Cc2ccccc2)CC1)[C@@H](O)c1ccc(O)cc1
8.45%: viability change [13]
inactive: Potency [1] | Potency [2] | Potency [3] | Potency [4] | Potency [18] | outcome [5] | outcome [6] | outcome [7] | Potency [8] | Potency [17] | Potency [10] | Potency [11] | activation [12] 2.75% | Potency [13] | outcome [14] | Potency [15] | Potency [16]
active: Potency [9] 14.1 µM

N=c1ccn2c(n1)O[C@H]1[C@H](O)[C@@H](CO)O[C@H]12
inactive: Potency [1] | Potency [2] | Potency [3] | Potency [4] | Potency [18] | outcome [5] | Potency [8] | Potency [17] | Potency [9] | outcome [19] | Potency [10] | Potency [11] | outcome [14]

CN(C)c1nc(N)c(C(=O)N=C(N)N)nc1Cl
1.27%: viability change [13]
inactive: Potency [1] | Potency [2] | Potency [3] | Potency [4] | Potency [18] | outcome [6] | outcome [7] | Potency [8] | Potency [17] | Potency [9] | Potency [10] | activation [12] 0.625% | Potency [13] | outcome [14] | Potency [15] | Potency [16]

CC(C)(C=O)Cc1cc(C(C)(C)C)c(O)c(C(C)(C)C)c1
inactive: Potency [1] | Potency [2] | Potency [3] | Potency [4] | Potency [18] | outcome [5] | outcome [6] | outcome [7] | Potency [8] | Potency [10] | Potency [11] | activation [12] -9.5% | Potency [13] | outcome [14] | Potency [15] | Potency [16]
5.81%: viability change [13]
